Screening data deposited in PubChem by several laboratories.
This is a sample that favours compounds with a hit; in the whole collection about 3.8% have one here.
FAS-TE inh – inhibitors of human fatty acid synthase thioesterase domain; P49327; inhibition, % at 15 µM; 0.67% of 360,000 active; recombinant FAS-TE, OMFH fluorogenic substrate, fluorescence endpoint; AID 602261;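 active means compounds whose normalised, plate-corrected inhibition of enzyme fluorescence in the single-dose primary screen is 50% or more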
SUMO Mot1 rescue – inhibitors of SUMOylation pathway: yeast Mot1-301 growth rescue | S. cerevisiae Mot1-301 growth rescue, ATP luminescence, 38.5C; percent above DMSO median, 100 means doubled | growth rescue, % at 18.8 µM | 1% of 320,000 active | AID 2716;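 active means every valid replicate shows activation above 250% relative to neutral control wells; inactive means the rest, any valid replicate at or below 250%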
aDG glyco act – alpha-DG glycosylation activation; activation, % at 10 µM; Pro5-aDG cells, alpha-DG glycosylation AlphaScreen (IIH6); 0% Pro5, 100% B10-LARGE cell signal; 0.22% of 360,000 active;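 active means activation of at least 8% versus controls, or a plate z-score of at least 8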;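 further: Pro5 are CHO cells carrying HIG-tagged alpha-DG that lacks glycosylation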
MPTP inh – inhibitors of mitochondrial permeability transition pore. isolated mouse mitochondria, Ca2+ swelling absorbance, 30 min. inhibition, % at 10 µM. 1.4% of 360,000 active;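 active means inhibition of 50% or more, scaled per plate between neutral and stimulator controls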
Yeast superoxide – caloric restriction mimetics inhibiting age-related superoxide in yeast | S. cerevisiae aged cells, superoxide DHE fluorescence; hits give low values | superoxide response (% of plate mean), % at 10 µM | 0.18% of 330,000 active | AID 2690;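 active means superoxide response under a set limit, about three screen SD below normal, cut at about 65% in these data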;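 further: yeast aged for seven days with compound at 30 °C before DHE staining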
Cardio protect – myocardial damage modulation in H9c2 cells; H9c2 cardiomyocytes, H2O2 injury protection, ATPLite, 2 h; protection from H2O2 cell death, % at 20 µM; 0.63% of 360,000 active; AID 588492;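 active means compounds giving at least 50% protection of heart cells from peroxide-induced death in the single-dose screen, raw or plate-pattern-corrected value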
Superoxide pick – yeast aging superoxide inhibition, cherry pick confirmation; shares compounds with Yeast superoxide; S. cerevisiae aging, superoxide DHE fluorescence; hits give low values; superoxide response (% of plate), % at 10 µM; 1% of 850 active;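 active means superoxide signal below 65% of the plate average of sample wells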;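 further: cells aged with compound for 7 days at 30 degrees C before staining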
DHE counter – DHE fluorescence interference, counter-screen artifact | shares compounds with Yeast superoxide | S. cerevisiae BY4741, flow cytometry; hits give low values | fluorescence response, % at 10 µM | 850 tested, under 10 active;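 active means fluorescence response below 15%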;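 further: lower means stronger quenching of DHE signal or ROS scavenging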
Each line names hits and unclear results; the compound was inactive in the other large screens (follow-up assays come after a bar, where shown).

O=C(CSc1ccc(-c2cccnc2)nn1)Nc1ccccc1C(F)(F)F	none | Superoxide pick inactive | DHE counter inactive
O=C(CCCn1c(=O)[nH]c2ccsc2c1=O)Nc1ccc(F)cc1	none
Cc1nc2cc(NC(=O)N3CCN(c4ccccn4)CC3)ccc2o1	none
O=C(NCCc1ccccc1)C1CCN(S(=O)(=O)c2cccs2)CC1	none
CCC1(CC(C)C)SC(N)=NC1=O (configuration not stated)	none (no result: SUMO Mot1 rescue, Yeast superoxide)
CSc1ncc(Cl)c(C(=O)Nc2cccc(C)c2)n1	none | Superoxide pick inactive | DHE counter inactive
Cc1ccc(/C=C2\SC(=S)N(CCC(=O)NNC(=O)c3ccccc3O)C2=O)cc1	none
CCc1nc2sc3c(c2c(=O)n1N)CC(C)(C)OC3	none
Cc1cc(N/N=C/c2cccc(Cl)c2)nc(NCc2ccccc2)n1	none
CSc1ncc(Cl)c(C(=O)Nc2ccccc2Br)n1	none (no result: SUMO Mot1 rescue) | Superoxide pick inactive | DHE counter inactive
CCC(C)c1ccccc1NC(=O)C(C)Sc1n[nH]c(N)n1 (configuration not stated)	none
Cc1cc(C(C)(C)C)cc(CN2CCN(S(=O)(=O)c3cccs3)CC2)c1O	none (no result: SUMO Mot1 rescue, Yeast superoxide)
COc1cc(NC(=O)NCC2CCN(Cc3ccccc3Cl)CC2)cc(OC)c1OC	Yeast superoxide 41 | Superoxide pick inactive | DHE counter inactive
N=c1n(Cc2ccccc2)c2ccccc2n1Cc1ccccc1	none
Cc1ccc(NC(=O)c2ccc(C(=O)c3ccccc3)cc2)nc1	Yeast superoxide 63 | Superoxide pick inactive | DHE counter inactive
CC1(Cc2ccc(S(C)(=O)=O)cc2)C(=O)Nc2ccc(Cl)cc21 (configuration not stated)	none (no result: SUMO Mot1 rescue, Yeast superoxide)
Cc1nn(CC(=O)Nc2ccc(N3CCOCC3)cc2)c(C)c1[N+](=O)[O-]	none
O=[N+]([O-])c1cc(C2Nc3cccc4cccc(c34)N2)ccc1Cl	none
Cc1cccc(N2Cc3ccc(Br)cc3C2)c1	none
N#CC1(NC(=O)COC(=O)Cn2[nH]c(=O)c3ccccc3c2=O)CCCCC1	Cardio protect 74
O=c1ccn([C@@H]2O[C@H](CNCC3=Cc4cc(O)ccc4OC3)[C@@H](O)[C@H]2O)c(=O)[nH]1	none (no result: SUMO Mot1 rescue, Yeast superoxide)
Cc1ccc(-c2nc(SC(C)C(=O)N3CCCC3)n[nH]2)cc1 (configuration not stated)	none
Cc1cc(/C=N/n2cnnc2)c(C)n1-c1ccc(Cl)cc1	none
C[C@H](CO)N1C[C@H](C)[C@@H](CN(C)C(=O)NC2CCCCC2)Oc2ccc(NC(=O)Nc3ccccc3)cc2C1=O	none
CCNC(=O)C(=O)N/N=C/c1cc([N+](=O)[O-])ccc1O	none
Cc1ccc(Cn2ccc(-c3cnc(-c4ccccc4)s3)n2)cc1	none
CCc1ccc(-n2c(=S)sc3c(=O)[nH]c(SCC(=O)NC4CCCCC4)nc32)cc1	none (no result: SUMO Mot1 rescue, Yeast superoxide)
CC1CC(C)CN(C(=O)COC(=O)c2ccc(S(=O)(=O)N(C)c3ccccc3)cc2)C1 (configuration not stated)	none
O=C(Cc1ccccc1)NCc1ccncc1	Yeast superoxide 57 | Superoxide pick inactive | DHE counter inactive
C[C@H]1COC(=O)[C@@H](NC(=O)OCC2c3ccccc3-c3ccccc32)C/C=C\C[C@H](CC(=O)NCCO)C(=O)N1	none
CC(C)n1c2ccccc2c2cc([N+](=O)[O-])ccc21	none | Superoxide pick inactive | DHE counter inactive
Cc1ccc(S(=O)(=O)N(CC(=O)Nc2ccc(C(N)=O)cc2)C(=O)N2CCN(C)CC2)cc1	Yeast superoxide 65 | Superoxide pick inactive | DHE counter inactive
O=C(/C=C/c1ccccc1)NC(=S)NNC(=O)Cc1cccs1	Yeast superoxide 50 | Superoxide pick inactive | DHE counter inactive
CCOc1ccc(NC(=O)CSc2ccc(-c3ccccn3)nn2)cc1	none
CCOc1ccc(NC(=O)CN2CCN(CC(=O)Nc3ccc(OC)cc3OC)CC2)cc1	Yeast superoxide 62 | Superoxide pick inactive | DHE counter inactive
CCCCNC(=O)/C(C#N)=c1\s/c(=C\c2ccccc2OC(F)F)c(=O)n1CCCOC	Yeast superoxide 65 | Superoxide pick inactive | DHE counter inactive
CC(=O)c1ccc(OCCCC(=O)N2CCN(S(=O)(=O)c3ccc(C)cc3C)CC2)cc1	none
CC1CCc2c(c3ccccc3n2C(=O)CCl)C1 (configuration not stated)	none
CCN1CCN(C(=O)N(CC(=O)Nc2ccc(C(N)=O)cc2)S(=O)(=O)c2ccc(C)cc2)CC1	none (no result: SUMO Mot1 rescue, Yeast superoxide)
Cc1ccc(S(=O)(=O)N2CCOCC2)cc1C(=O)OCC(=O)NCCc1ccccc1	none
C=C1CCC[C@]2(C)C[C@H]3OC(=O)C(CNCCN(CC)CC)[C@H]3CC12 (some centres not stated)	Yeast superoxide 56 | Superoxide pick inactive | DHE counter inactive
COC(=O)C1CN(C(=O)COc2ccc(Cl)cc2Cl)c2ccccc2O1 (configuration not stated)	none
COc1ccccc1NC(=O)CSc1ccc(-c2ccccn2)nn1	none | Superoxide pick inactive | DHE counter inactive
Cc1ccc(S(=O)(=O)Nc2c(C)cc(C)nc2Cl)cc1	Yeast superoxide 50 | Superoxide pick inactive | DHE counter inactive
O=C(CSc1nnc(-c2ccc(O)cc2)n1Cc1ccco1)N1CCc2ccccc2C1	Yeast superoxide 60 | Superoxide pick inactive | DHE counter inactive
COc1ccc(NC(=O)CSCC(=O)N(C)CCOc2ccc(Cl)cc2)cc1	none
CC1C(=O)NN=C1C(=O)N/N=C\c1ccc(O)cc1O (configuration not stated)	Yeast superoxide 60 | Superoxide pick inactive | DHE counter inactive
COc1ccc(C(=O)CSc2nnc(-c3ccc(C)cc3)o2)cc1	none
O=C(COC(=O)C12CC3CC(CC(C3)C1)C2)NNC(=O)c1ccccc1	none
O=C(c1ccoc1)N1CCN(c2cc(-c3ccccc3)nc3cc(-c4ccc(Br)cc4)nn23)CC1	none (no result: SUMO Mot1 rescue, Yeast superoxide)
COC(=O)C1CN(C(=O)C(C)Oc2ccccc2Cl)c2ccccc2O1 (configuration not stated)	Yeast superoxide 64 | Superoxide pick inactive | DHE counter inactive
COc1cc(NC(=O)CSc2nnc3n2C(C)(C)Cc2ccccc2-3)cc(OC)c1	Yeast superoxide 65 | Superoxide pick inactive | DHE counter inactive
O=C(C=Cc1ccccc1)N1CCCCC1	none (no result: SUMO Mot1 rescue, Yeast superoxide)
COc1ccc(-c2c(C(=O)O)nc3ccccc3c2C(=O)O)cc1	Yeast superoxide 62 | Superoxide pick inactive | DHE counter inactive
COc1ccc(/C(C)=N/NC(=O)c2cccc(S(=O)(=O)N3CCCC3)c2)c(O)c1	Cardio protect 70
Cn1cc(CC(=O)NCCN2CCOCC2)c2ccccc21	none
